From PubChem
Only some compounds are listed: those with a hit (about 2.3% of all), similar ones and a draw of the others.
Rin1 Abl inh = inhibitors of Rin1-Abl protein binding, primary screen, biochemical, TR-FRET. Tyrosine-protein kinase ABL1 (Homo sapiens) + Ras and Rab interactor 1 (Homo sapiens), …. inhibition, % at 7.35 µM. hit rate 0.4% among 360,000. AID 588664, 2011; in the data active = inhibition above about 5%, passing the limit was not always enough
IDE act = human IDE activators in live cells, primary screen, fluorescence polarization, HEK cells, FAbeta-B substrate. FAbeta-B cleavage; 0% vehicle, 100% cell-free pure enzyme wells. activation, % at 5.96 µM. hit rate 0.073% among 340,000. AID 493087, 2011;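 active = activation above the mean of all tested compounds plus 3 SD, set per screening campaign, cut at about 17% in these data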
IDE inh = human IDE inhibitors in live cells, primary screen, fluorescence polarization, HEK cells, FAbetaB substrate; FAbetaB cleavage; inhibition, % at 5.59 µM; hit rate 0.41% among 320,000; AID 434962, 2010;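 active = percent inhibition above the average of all tested compounds plus 3 SD, set per screening campaign, cut at about 16% in these data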;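 note: IDE supplied by intact live HEK cells; FP after avidin binding of uncleaved biotin substrate so inhibition keeps polarization high; 0% = DMSO wells and 100% = 60 µM reference IDE inhibitor Ii1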
Calb FLC = C. albicans growth inhibition with fluconazole, primary screen, CaCi-2 strain, Alamar Blue fluorescence; C. albicans CaCi-2 (fluconazole-resistant clinical isolate) + fluconazole, 48 h; hit rate 0.57% among 300,000; growth inhibition, % (test concentration not listed); AID 1979, 2009;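 active = growth inhibition above about 58% in most replicates, limit read from the data, passing the limit was not always enough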;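 note: all wells also contain fluconazole at 8 µg/ml as a sub-toxic cotreatment; 0% = median of DMSO wells and 100% = median of geldanamycin control wells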
Rpn11 block = Rpn11 (PSMD14) deubiquitinase inhibitors, primary screen, biochemical, fluorescence polarization, uHTS | human 26S proteasome, Ub4-pepOG fluorescence polarization; 20S core pre-blocked with epoxomicin | hit rate 0.59% among 360,000 | 26S proteasome non-ATPase regulatory subunit 14 (Homo sapiens), O00487 | inhibition, % at 20 µM;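 active = inhibition at 20 µM, scaled to each plate's controls, above about 33%, limit read from the data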
Target sequence (O00487 whole entry, looked up): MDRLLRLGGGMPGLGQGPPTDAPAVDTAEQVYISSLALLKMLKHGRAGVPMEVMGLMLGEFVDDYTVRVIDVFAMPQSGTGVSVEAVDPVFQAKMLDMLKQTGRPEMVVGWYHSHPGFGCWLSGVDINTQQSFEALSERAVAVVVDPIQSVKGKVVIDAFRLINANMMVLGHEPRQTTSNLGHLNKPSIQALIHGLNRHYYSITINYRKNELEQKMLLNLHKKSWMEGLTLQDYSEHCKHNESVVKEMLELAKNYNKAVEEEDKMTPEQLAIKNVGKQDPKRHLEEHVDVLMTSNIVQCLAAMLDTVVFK
TPT1 inh = Candida albicans TPT1 enzyme inhibitors, primary screen, biochemical, fluorescence polarization; recombinant caTPT1, FP RNA substrate dephosphorylation; inhibition, % at 5 µM; hit rate 0.81% among 300,000; AID 1962, 2009;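 active = inhibition above the mean of all tested compounds plus 3 SD, set per screening campaign, cut at about 24% in these data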;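 note: plate controls were DMSO alone for no effect and ferristatin control at 100 nM for full effect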
IDE inh confirm = human IDE inhibitors in live cells, confirmation, fluorescence polarization, HEK cells, FAbetaB substrate; inhibition, % at 5.59 µM; FAbetaB cleavage; AID 435028, 2010; hit rate 51% among 1,200; shares compounds with IDE inh;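 active = mean inhibition across triplicate wells above the cutoff set by the earlier primary insulin-degrading enzyme screen, cut at about 16% in these data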;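 note: 0% = DMSO wells and 100% = 60 µM reference IDE inhibitor Ii1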
HEK293 tox = cytotoxicity in HEK cells, cytotoxicity control for IDE inhibitor project, cell-based, luminescence. shares compounds with IDE inh. HEK293 cytotoxicity, ATP luminescence. inhibition, % at 5.59 µM. hit rate 28% among 1,200; in the data active = inhibition above about 22%;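 note: 0% = vehicle wells and 100% = reference cytotoxic drug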
Starred values were filed as active, the others as inactive; ? = inconclusive; · = not tested or not shown.

SMILES	Rin1 Abl inh	IDE act	IDE inh	Calb FLC	Rpn11 block	TPT1 inh	IDE inh confirm	HEK293 tox
CCOc1ccc(/C=C2/SC(=O)NC2=S)cc1	1.7	-2.9	33.5*	2.7	-13.4	-0.1	1.8	14.2
COc1cc(-c2noc(CCCC(=O)Nc3cccnc3)n2)cc(OC)c1OC	-2.3	5.4	16.2*	-0.1	0.6	-2.8	0.1	6.4
COc1ccc(-c2csc(NC(=O)c3cc(C)oc3C)n2)cc1OC	-0.3	-12.3	16.5*	4.1	19.3	8.8	13.0	21.3
CC(=O)Oc1c(Cl)cc(Cl)cc1/C=C/c1ccc2ccccc2n1	-3.0	-64.7	45.1*	23.3	2.8	6.2	68.0*	12.1
CC1=CC(C)(C)Nc2ccc(OC(=O)CN3C(=O)CCC3=O)cc21	-5.3	-14.5	26.5*	9.6	4.6	-5.5	32.2*	91.8*
O=C(NC1CCOCC1)C1CCC(=O)N(CCc2ccc(Cl)cc2)C1 (stereo not drawn)	-2.3	-0.9	3.3	2.1	-10.6	-3.2	·	·
COc1ccc(Nc2nc(-c3sc(C)nc3C)cs2)c(OC)c1	-1.0	-8.0	20.6*	-35.9	0.8	-2.2	5.2	62.2*
COC(=O)c1ccc(N/N=C/c2cc([N+](=O)[O-])cc(OC)c2O)cc1	-0.9	2.6	7.3	-39.9	25.2	3.8	·	·
CN(C)CCCNC(=O)c1ccc(-c2cc3nc(NCc4cccnc4)n(C)c(=O)c3s2)cc1	-9.5	·	·	·	-2.7	·	·	·
COc1ccccc1-c1cccc([C@@H]2C[C@H]3[C@H](CON3C)CN2C(C)=O)c1	-1.4	2.9	·	·	-2.9	·	·	·
CCCCN(C(=O)C1CCN(C(=O)c2ccccc2C)CC1)c1c(N)n(CCCC)c(=O)[nH]c1=O	-0.8	0.3	0.5	-3.0	2.3	1.6	·	·
CCOC(=O)CC1C(=O)NCCN1c1nc2ccc(C)cn2c(=O)c1/C=C1\SC(=S)N(CC(C)C)C1=O (stereo not drawn)	-1.4	-186.0	55.6*	-13.4	·	121.7*	57.9*	9.9
Cc1cc(C(=O)N2CCN(c3ccc(C(F)(F)F)cn3)CC2)c(C)o1	0.2	-17.7	16.9*	6.2	-7.2	-4.3	2.2	21.5
NS(=O)(=O)c1ccc(-c2ccc(C=NC3CCS(=O)(=O)C3)o2)cc1 (stereo not drawn)	-4.2	5.2	-2.8	5.3	17.3	6.1	·	·
CCOC(=O)C1=CNS(=O)(=O)NC1c1cccc(O)c1 (stereo not drawn)	-4.5	-0.3	·	·	8.9	·	·	·
O=C(O)c1ccc(/C=C2\CCCc3c2nc2ccccc2c3C(=O)O)cc1	-1.2	-2.6	-1.3	-1.0	-1.2	-5.4	·	·
CCCN1C(=O)/C(=C/c2c(N3CCNC(=O)C3CC(=O)OCC)nc3c(C)cccn3c2=O)SC1=S (stereo not drawn)	-2.7	-129.5	64.9*	-10.1	·	137.2*	28.9*	32.4*
O=c1c2cc(F)ccc2sn1-c1ccc(F)cc1	1.9	-21.8	34.8*	·	-4.4	·	18.3*	42.1*
CCN(CC)c1ncnc2c1ncn2[C@H]1CN(Cc2ccc(Cl)cc2)C[C@@H](CO)O1	2.6	·	·	·	-6.3	·	·	·
COC(=O)c1ccc2c(c1)C(C)(C)C(/C=C/c1ccc(O)cc1)=[N+]2C	-4.0	-25.4	16.2*	-21.3	·	19.7	20.6*	122.0*
O=C(C[C@H]1C[C@H](C(=O)N2CCOCC2)[C@@]2(CCC3CCCC3)c3[nH]c4cc(-c5ccco5)ccc4c3CCN2C1=O)NCc1cccc(C(F)(F)F)c1	-4.8	3.6	·	·	36.2	·	·	·
Cc1sc2ccc3sccc3c2[n+]1C	-1.1	-22.7	20.5*	9.1	6.8	-2.8	4.1	5.2
ClC(Cl)(c1nnnn1-c1ccccc1)c1nnnn1-c1ccccc1	3.7	-25.6	59.5*	·	-4.3	0.3	9.7	120.8*
Cc1ccc(S(=O)(=O)N2CCCCC2)cc1C(=O)NC1CCCCC1	-1.9	-1.8	1.4	5.1	14.9	3.8	·	·
CN1CCN(C(=O)CCN2C(=O)/C(=C/c3cccc(Br)c3)SC2=S)CC1	0.4	-0.1	19.1*	-24.1	4.7	-2.6	1.6	56.0*
SMILES	Rin1 Abl inh	IDE act	IDE inh	Calb FLC	Rpn11 block	TPT1 inh	IDE inh confirm	HEK293 tox
COc1cc(-c2cc(=O)c3ccccc3o2)ccc1O	-3.8	-21.5	24.6*	16.2	-0.1	-1.8	23.6*	17.3
CC1=CC(C)(C)Nc2ccc(OC(=O)C(C)N3C(=O)c4ccccc4C3=O)cc21 (stereo not drawn)	3.0	-9.0	25.7*	59.5	2.1	-4.4	24.2*	76.2*
NC(=S)NN=C1C=CCCC1	-0.2	3.2	·	·	-1.3	·	·	·
O=C(N/N=C/c1cccc(O)c1)c1ccc(COc2ccc3c(c2)CCC3)o1	-1.1	-2.9	18.2*	-3.5	0.6	-6.8	2.9	8.2
Cc1c(NC(=O)c2cc3c(s2)-c2ccccc2OC3)cccc1[N+](=O)[O-]	-1.6	-9.1	26.7*	?	-11.0	-2.0	2.4	39.2*
C/C(CC(=O)Nc1ccc(N(C)C)cc1)=N\NC(=O)c1ccccn1	-0.9	1.3	3.8	-7.0	0.8	2.3	·	·
COc1ccc(C(c2c(C)[nH][nH]c2=O)c2c(C)[nH][nH]c2=O)cc1Br	1.4	2.6	0.8	-0.1	-5.0	-1.4	·	·
O=[N+]([O-])c1cccnc1N1CCCCC1	-3.3	2.2	-2.1	-21.2	0.0	-0.2	·	·
CCOc1cc(C(c2c(C)[nH][nH]c2=O)c2c(C)[nH][nH]c2=O)ccc1O	-5.9	-5.9	-1.8	-24.8	11.8	0.8	·	·
CCc1cc2cc(C)ccc2nc1SCC(=O)NC1CCCC1	-5.2	-3.4	2.6	-21.0	2.2	-4.6	·	·
COC(=O)c1cc(NC(=O)c2cccc(C(F)(F)F)c2)c(=O)oc1C	-0.5	-4.5	-2.9	-10.6	4.6	5.4	·	·
Cc1cc(C(=O)NN)c2cc(Br)ccc2n1	0.5	-2.8	0.1	-0.1	3.6	1.4	·	·
NCCN1CCN(CC(=O)N2c3ccccc3C(=O)Nc3cccnc32)CC1	-0.3	4.6	0.7	10.6	0.9	-3.2	·	·
COCCC(=O)N1CCCC(N2CCN(c3ccc(F)cc3)CC2)C1 (stereo not drawn)	-4.6	4.3	-0.1	3.5	5.6	0.7	·	·
CSc1nsc(SCC(=O)Nc2ccc(O)c(C(=O)O)c2)n1	0.1	0.9	4.3	-0.4	13.9	9.6	·	·
CC(=O)n1nc2nc(C)cc(C)c2c1N	0.4	1.1	2.8	?	-2.9	-4.9	·	·
